Assay outcomes (PubChem BioAssay)
ST2 IL33 inh = inhibitors of human ST2 (IL1RL1) binding to IL-33. inhibition, % for hits at 17 µM. AID 1259354. 78,000 tested, 2.3% active. AlphaLISA ST2-Fc/biotin-IL-33 interaction, 1 h; in the data active = inhibition above about 30%
Target sequence (Q01638 whole entry, looked up): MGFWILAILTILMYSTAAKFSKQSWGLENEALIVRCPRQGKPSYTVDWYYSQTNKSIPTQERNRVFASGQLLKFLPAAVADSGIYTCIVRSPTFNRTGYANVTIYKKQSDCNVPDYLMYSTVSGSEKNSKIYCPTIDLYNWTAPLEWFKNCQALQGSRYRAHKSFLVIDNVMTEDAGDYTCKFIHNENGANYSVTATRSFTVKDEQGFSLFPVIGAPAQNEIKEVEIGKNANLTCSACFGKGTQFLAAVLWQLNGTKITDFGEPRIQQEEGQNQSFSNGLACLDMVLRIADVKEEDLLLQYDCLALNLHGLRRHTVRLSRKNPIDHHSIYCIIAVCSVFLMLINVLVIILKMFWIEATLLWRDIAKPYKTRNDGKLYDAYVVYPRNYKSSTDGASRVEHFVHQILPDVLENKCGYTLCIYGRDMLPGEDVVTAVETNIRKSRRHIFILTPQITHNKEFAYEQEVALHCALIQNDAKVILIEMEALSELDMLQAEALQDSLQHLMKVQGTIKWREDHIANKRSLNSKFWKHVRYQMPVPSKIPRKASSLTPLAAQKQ
* marks the source's active call; other numbers are inactive results; i = inactive; ! = not active in a repeat. Many of the other results were omitted from the sample, so hits are more common in it than they were.

SMILES	ST2 IL33 inh
CC(C)c1ccc(CNC(=O)c2ccc(Nc3cc(-c4ccccc4)ncn3)cc2)cc1	i
CC1=NN(c2ccccc2)C(=O)/C1=C\c1ccc(OCc2ccccc2)cc1	32%*
Cc1ccc(-c2cc3c(nn2)-c2ccccc2C3=O)cc1	34%*
CC(=O)c1ccc(NC(=O)c2cc(C3CC3)on2)cc1	i
COc1ccc(OC)c(CNc2ccc3c(c2)ncn3C)c1	36%*!
Cc1ccc2c(c1)c1c3n2CCN(C(=O)c2ccccc2)C3CCC1 (stereo not given)	30%*
CCNc1nc(NC(C)C)nc(Oc2ccc(OCCOc3ccccc3C)nn2)n1	i
COc1ccc(C2C(C(=O)NCCN(C)C)c3cc(OC)c(OC)cc3C(=O)N2C)cc1 (stereo not given)	33%*
O=C(CCc1nnc(-c2ccsc2)o1)N1CCCC1c1nc2ccccc2s1 (stereo not given)	i
O=C(c1cc(O)c(O)c([N+](=O)[O-])c1)c1ccccc1F	i
CC[C@H]1CN(C(=O)c2ccc(C)cc2C)CC[C@@]1(C)O	31%*
O=C(O)c1ccc(Oc2ccc(C(=O)O)c(C(=O)O)c2)cc1	i
CCN(CC)c1cc(C)c2cc(NC(=O)c3cnccn3)ccc2n1	i
CCSC1=N/C(=C\c2cc3c(cc2Cl)OCO3)C(=O)S1	i
CC1CC(C)CN(CCCNS(=O)(=O)c2cccc3nonc23)C1 (stereo not given)	i
CCC(=O)N1CCc2cc(Br)cc(S(=O)(=O)Nc3ccc(C)c(F)c3)c21	i
CC(C)c1ccc(NC2CCCN(C(=O)/C=C/c3ccccn3)C2)cc1 (stereo not given)	i
Cn1c(C(=O)NCCC(c2ccccc2)c2ccccc2)cc2c(=O)n3ccccc3nc21	i
CCOc1ccccc1C(=O)O/N=C(/N)c1cccnc1	i
O=C(Nc1ccccc1)C(Cc1c[nH]c2ccccc12)NC(=O)C(c1ccccc1)c1ccccc1 (stereo not given)	i
COc1cc2[nH]c(=O)c(CN3C[C@@H](C)O[C@@H](C)C3)cc2c(OC)c1OC	i
NNc1ccc2c(Cl)cc(Cl)c(O)c2n1	35%*
CCc1ccc(-c2nc(CN3CCC(C(=O)N4CCOCC4)CC3)c(C)o2)cc1	i
O=C1NC(=Nc2cccc(Br)c2)SC1(CO)CO	i
COCC1(C(=O)NCc2ccc(CN)cc2)CCC1	i
SMILES	ST2 IL33 inh
CC(=O)c1cccc(NC(=O)C(Cc2ccccc2)N2C(=O)c3ccccc3C2=O)c1 (stereo not given)	i
Cc1ccc(-c2nc3ccccc3o2)cc1NC(=O)c1ccccc1	i
Cc1ccsc1[C@@H]1CCN(C(=O)c2cnc(-c3ccccc3)[nH]2)C[C@H]1O	i
Cc1cccc(NC(=O)CCC2CCCCC2)n1	i
C[C@@H]1O[C@@H](O[C@@H]2[C@@H](O)[C@H](C)O[C@@H](OCC3OC(Oc4c(-c5ccc(O)c(O)c5)oc5cc(O)cc(O)c5c4=O)C(O)C(O)C3O)[C@@H]2O)[C@H](O)[C@H](O)[C@H]1O (stereo not given in full)	i
O=C(C(=O)N1CCOC(Cc2ccccc2Cl)C1)c1cccnc1 (stereo not given)	i
